Measurements from the supplement of paper PMC10849652.
Targets with a hit are over-represented here; the source holds about 8,800 in all. About 0.5% of all pairs of compound and target were hits.

How the values were obtained:
Test in all cases: log2 fold change, soluble protein after heating vs DMSO (PISA); higher = thermal stabilisation; K562 lysate, 10 uM; active = over 0.2 and 3.5 SD of the protein, either way, in both replicates (recomputed)
[1] = compound: CN1CC[C@H](c2c(O)cc(O)c3c(=O)cc(-c4ccccc4Cl)oc23)[C@H](O)C1 [alvocidib]
In short: (§1)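 The values are log-two fold changes in thermal stability compared with solvent controls and come from duplicates. They were obtained by TMTpro 16plex LC-MS/MS, with channel sums equalised, on the supernatant after 21,000xg for 90 min. That supernatant came from crude K562 extract at 1 mg/mL protein treated with 10 μM compound for 30 min, heated for 3 min across 48°C-58°C, pooled and brought to 0.5% NP-40 at 4°C.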

[2] = compound: CN1CCc2c(c3ccccc3n2Cc2ccc(C(=O)NO)cc2)C1 [Tubastatin A]
In short: as §1

[3] = compound: CNC(=O)C1=CC=CC=C1NC2=NC(=NC=C2Cl)NC3=C(C=C(C=C3)N4CCOCC4)OC
In short: as §1

[4] = compound: CNC(=O)c1ccc(Nc2ncc(C(F)(F)F)c(NCc3nccnc3N(C)S(C)(=O)=O)n2)cc1 [defactinib]
In short: as §1

[5] = compound: CNc1nc(-c2ccc3c(N)n[nH]c3c2)cc(N2C[C@@H](C(=O)NC3CCCCC3)CC[C@H]2C)n1
In short: as §1

[6] = compound: COC(=O)N[C@@H](C)CNc1nccc(-c2cn(C(C)C)nc2-c2cc(Cl)cc(NS(C)(=O)=O)c2F)n1 [encorafenib]
In short: as §1

[7] = compound: COC(=O)[C@H](CCSC)NC(=O)C1=C(C=C(C=C1)NC[C@H](CS)N)C2=CC=CC=C2
In short: as §1

[8] = compound: COc1cc(Nc2ncc3c(n2)-c2ccc(Cl)cc2C(c2c(F)cccc2OC)=NC3)ccc1C(=O)O [alisertib]
In short: as §1

[9] = compound: COc1cc2nc(-c3cc(F)ccc3O)nc(N[C@@H]3CNC[C@H]3C(C)(C)O)c2cc1OC
In short: as §1

[10] = compound: COc1cc2ncnc(Nc3ccc(F)c(Cl)c3)c2cc1OCCCN1CCOCC1 [gefitinib]
In short: as §1

[11] = compound: CS(=O)(=O)CCNCc1ccc(-c2ccc3ncnc(Nc4ccc(OCc5cccc(F)c5)c(Cl)c4)c3c2)o1 [lapatinib]
In short: as §1

[12] = compound: CS(=O)(=O)N1CCN(Cc2cc3nc(-c4cccc5[nH]ncc45)nc(N4CCOCC4)c3s2)CC1 [pictilisib]
In short: as §1

[13] = compound: C[C@@H](Oc1cc(-c2cnn(C3CCNCC3)c2)cnc1N)c1c(Cl)ccc(F)c1Cl [crizotinib]
In short: as §1

[14] = compound: C[C@H](C1=CC=C(C=C1)C(=O)NC2=C3C=CNC3=NC=C2)N
In short: as §1

[15] = compound: C[C@H](Nc1ncnc2nc[nH]c12)c1cc2cccc(Cl)c2c(=O)n1-c1ccccc1 [duvelisib]
In short: as §1

[16] = compound: Cc1cc(Nc2cc(CN3CCOCC3)c3nc(C)c(Cc4ccc(Cl)cc4F)n3n2)n[nH]1 [gandotinib]
In short: as §1

[17] = compound: Cc1cc(Nc2cc(N3CCN(C)CC3)nc(Sc3ccc(NC(=O)C4CC4)cc3)n2)n[nH]1 [tozasertib]
In short: as §1

[18] = compound: Cc1ccc(-n2nc(C(C)(C)C)cc2NC(=O)Nc2ccc(OCCN3CCOCC3)c3ccccc23)cc1 [doramapimod]
In short: as §1

[19] = compound: Cc1ccc(NC(=O)c2ccc(CN3CC[C@H](N(C)C)C3)c(C(F)(F)F)c2)cc1Nc1nccc(-c2cncnc2)n1 [bafetinib]
In short: as §1

[20] = compound: Cc1cccc(CC(=O)N2CCc3c2ccc(-c2cn(C)c4ncnc(N)c24)c3F)n1
In short: as §1

Measured: log2 fold change

EIF2B5 (UniProt Q13144)
Chain of UniProt Q13144 (Q13144 whole entry, looked up): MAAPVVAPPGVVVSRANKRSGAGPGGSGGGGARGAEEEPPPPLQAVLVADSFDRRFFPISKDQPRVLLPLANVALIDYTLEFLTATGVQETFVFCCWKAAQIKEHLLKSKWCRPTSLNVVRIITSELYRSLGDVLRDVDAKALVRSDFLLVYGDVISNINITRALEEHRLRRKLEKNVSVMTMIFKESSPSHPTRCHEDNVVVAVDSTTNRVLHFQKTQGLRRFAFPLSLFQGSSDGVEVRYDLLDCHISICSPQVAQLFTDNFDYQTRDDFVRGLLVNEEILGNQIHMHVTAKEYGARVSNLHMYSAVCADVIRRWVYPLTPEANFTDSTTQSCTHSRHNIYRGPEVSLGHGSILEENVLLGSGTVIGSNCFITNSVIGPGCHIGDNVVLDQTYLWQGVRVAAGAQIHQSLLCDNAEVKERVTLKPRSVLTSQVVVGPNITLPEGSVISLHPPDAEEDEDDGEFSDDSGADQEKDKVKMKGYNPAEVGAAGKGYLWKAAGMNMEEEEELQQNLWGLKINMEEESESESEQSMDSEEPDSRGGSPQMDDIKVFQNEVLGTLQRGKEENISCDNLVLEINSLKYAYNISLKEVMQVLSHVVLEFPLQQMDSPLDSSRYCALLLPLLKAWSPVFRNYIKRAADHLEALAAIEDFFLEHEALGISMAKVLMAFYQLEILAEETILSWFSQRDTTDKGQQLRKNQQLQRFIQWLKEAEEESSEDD
inactive: [1] 0.03 | [2] -0.06 | [3] 0.04 | [4] 0.022 | [5] 0.023 | [6] -0.009 | [7] 0.046 | [8] -0.004 | [9] 0.005 | [10] -0.016 | [11] -0.01 | [12] -0.012 | [13] -0.009 | [14] -0.005 | [15] 0.001 | [16] -0.119 | [17] -0.019 | [18] 0.003 | [19] -0.033 | [20] 0.006

FDX2 (UniProt Q6P4F2)
Chain of UniProt Q6P4F2 (Q6P4F2 whole entry, looked up): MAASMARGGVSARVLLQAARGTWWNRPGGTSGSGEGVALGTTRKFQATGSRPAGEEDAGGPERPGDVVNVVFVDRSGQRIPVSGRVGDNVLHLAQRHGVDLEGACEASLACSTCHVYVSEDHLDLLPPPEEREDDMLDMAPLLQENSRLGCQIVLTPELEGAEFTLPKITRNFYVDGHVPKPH
inactive: [1] -0.016 | [2] 0.093 | [3] -0.001 | [4] -0.017 | [5] -0.478 | [6] -0.33 | [7] -0.313 | [8] 0.07 | [9] -0.021 | [10] -0.041 | [11] 0.047 | [12] -0.169 | [13] 0.057 | [14] -0.142 | [15] 0.188 | [16] 0.014 | [17] -0.15 | [18] 0.014 | [19] 0 | [20] 0.112

FNTB (UniProt P49356)
Chain of UniProt P49356 (P49356 whole entry, looked up): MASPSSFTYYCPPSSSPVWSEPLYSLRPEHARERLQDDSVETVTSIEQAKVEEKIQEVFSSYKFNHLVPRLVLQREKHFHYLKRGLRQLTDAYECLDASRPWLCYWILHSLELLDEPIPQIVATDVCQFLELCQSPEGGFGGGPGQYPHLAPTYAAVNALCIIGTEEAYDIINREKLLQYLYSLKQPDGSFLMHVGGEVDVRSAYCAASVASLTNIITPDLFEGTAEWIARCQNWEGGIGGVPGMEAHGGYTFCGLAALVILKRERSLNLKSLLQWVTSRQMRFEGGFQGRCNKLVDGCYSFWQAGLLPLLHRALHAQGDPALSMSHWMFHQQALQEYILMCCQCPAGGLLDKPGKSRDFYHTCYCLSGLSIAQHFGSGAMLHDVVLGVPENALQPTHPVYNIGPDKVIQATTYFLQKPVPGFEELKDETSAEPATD
inactive: [1] -0.003 | [2] 0.048 | [3] -0.019 | [4] 0.026 | [5] -0.056 | [6] -0.046 | [7] 0.131 | [8] -0.034 | [9] -0.007 | [10] -0.031 | [11] 0.027 | [12] -0.052 | [13] 0.032 | [14] -0.047 | [15] 0.143 | [16] 0.055 | [17] -0.069 | [18] -0.053 | [19] -0.013 | [20] 0.015

FYB1 isoform 3 (UniProt O15117)
inactive: [1] -0.012 | [2] -0.001 | [3] 0.013 | [4] 0.033 | [5] 0.065 | [6] -0.005 | [7] -0.035 | [8] -0.012 | [9] -0.014 | [10] -0.029 | [11] 0.045 | [12] -0.008 | [13] -0.082 | [14] 0.147 | [15] 0.01 | [16] -0.051 | [17] 0.052 | [18] -0.007 | [19] -0.062 | [20] -0.058

EPRS (UniProt P07814)
Chain of UniProt P07814 (P07814 whole entry, looked up): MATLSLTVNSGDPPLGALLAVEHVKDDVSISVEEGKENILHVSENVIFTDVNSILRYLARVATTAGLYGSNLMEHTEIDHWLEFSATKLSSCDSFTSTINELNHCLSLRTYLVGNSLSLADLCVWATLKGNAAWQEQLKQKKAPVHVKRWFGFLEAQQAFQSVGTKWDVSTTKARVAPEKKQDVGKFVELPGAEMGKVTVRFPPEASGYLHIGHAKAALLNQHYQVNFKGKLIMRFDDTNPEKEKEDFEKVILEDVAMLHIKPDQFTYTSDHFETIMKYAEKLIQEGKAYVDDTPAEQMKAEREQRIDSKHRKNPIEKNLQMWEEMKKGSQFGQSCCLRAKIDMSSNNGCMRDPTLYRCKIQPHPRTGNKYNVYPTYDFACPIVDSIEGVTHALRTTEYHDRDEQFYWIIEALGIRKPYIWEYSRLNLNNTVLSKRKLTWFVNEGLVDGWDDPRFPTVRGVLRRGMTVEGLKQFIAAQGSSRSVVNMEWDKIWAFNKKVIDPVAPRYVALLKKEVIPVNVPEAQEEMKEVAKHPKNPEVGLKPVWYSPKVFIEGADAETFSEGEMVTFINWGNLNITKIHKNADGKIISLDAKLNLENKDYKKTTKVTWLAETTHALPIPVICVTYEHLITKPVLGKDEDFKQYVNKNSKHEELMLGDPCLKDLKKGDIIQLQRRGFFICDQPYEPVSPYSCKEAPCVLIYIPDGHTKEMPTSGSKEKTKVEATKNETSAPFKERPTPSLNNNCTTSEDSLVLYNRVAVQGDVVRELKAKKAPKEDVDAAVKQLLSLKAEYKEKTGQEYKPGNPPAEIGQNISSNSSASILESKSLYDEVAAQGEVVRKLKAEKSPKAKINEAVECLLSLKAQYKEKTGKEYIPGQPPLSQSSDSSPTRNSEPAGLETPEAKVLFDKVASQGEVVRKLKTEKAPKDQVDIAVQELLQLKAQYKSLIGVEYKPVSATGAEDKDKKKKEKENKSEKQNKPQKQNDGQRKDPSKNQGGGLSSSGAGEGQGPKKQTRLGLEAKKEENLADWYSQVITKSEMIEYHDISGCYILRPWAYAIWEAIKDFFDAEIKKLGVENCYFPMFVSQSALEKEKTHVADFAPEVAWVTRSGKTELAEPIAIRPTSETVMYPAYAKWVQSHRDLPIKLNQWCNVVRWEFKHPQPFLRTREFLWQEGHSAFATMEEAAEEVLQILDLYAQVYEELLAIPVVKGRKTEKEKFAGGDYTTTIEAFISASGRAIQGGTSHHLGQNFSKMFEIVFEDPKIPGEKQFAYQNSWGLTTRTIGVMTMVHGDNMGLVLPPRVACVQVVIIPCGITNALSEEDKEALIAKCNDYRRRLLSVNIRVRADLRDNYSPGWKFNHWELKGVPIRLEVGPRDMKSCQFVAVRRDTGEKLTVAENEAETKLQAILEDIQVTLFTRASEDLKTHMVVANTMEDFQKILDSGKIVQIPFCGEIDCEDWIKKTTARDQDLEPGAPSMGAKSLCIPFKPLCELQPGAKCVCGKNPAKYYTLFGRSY
inactive: [1] 0.012 | [2] -0.11 | [3] 0.002 | [4] 0.003 | [5] -0.015 | [6] -0.004 | [7] 0.107 | [8] 0.015 | [9] -0.01 | [10] -0.032 | [11] -0.005 | [12] 0.006 | [13] -0.042 | [14] 0.015 | [15] 0.031 | [16] -0.069 | [17] 0.012 | [18] 0.02 | [19] 0.003 | [20] 0.019

GIGYF2 (UniProt Q6Y7W6)
inactive: [1] -0.028 | [2] -0.164 | [3] 0.052 | [4] 0.017 | [5] 0.019 | [6] 0.092 | [7] -0.063 | [8] 0.028 | [9] 0.013 | [10] 0.005 | [11] 0.013 | [12] 0.057 | [13] 0.024 | [14] 0.03 | [15] -0.033 | [16] 0.05 | [17] -0.006 | [18] -0.086 | [19] -0.043 | [20] -0.009

EMP3 (UniProt P54852)
active: [14] -0.763 | [16] 0.351 | [20] 0.329
inactive: [1] -0.227 | [2] -0.021 | [3] 0.067 | [4] 0.009 | [5] 0.056 | [6] -0.016 | [7] 0.022 | [8] 0.053 | [9] 0.052 | [10] -0.071 | [11] 0 | [12] -0.03 | [13] -0.002 | [15] 0 | [17] -0.078 | [18] 0.029 | [19] -0.019

FKBP1A (UniProt P62942)
Chain of UniProt P62942 (P62942 whole entry, looked up): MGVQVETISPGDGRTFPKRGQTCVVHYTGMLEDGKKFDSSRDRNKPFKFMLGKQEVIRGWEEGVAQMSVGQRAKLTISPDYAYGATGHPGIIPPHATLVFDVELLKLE
inactive: [1] -0.296 | [2] 0.047 | [3] 0.06 | [4] 0.144 | [5] 0.034 | [6] 0.005 | [7] -0.061 | [8] 0.105 | [9] -0.076 | [10] -0.003 | [11] -0.011 | [12] -0.031 | [13] 0.005 | [15] 0.074 | [16] 0.266 | [17] -0.037 | [18] -0.04 | [19] -0.111 | [20] 0.15
active: [14] -0.814

GDPD1 (UniProt Q8N9F7)
inactive: [1] 0 | [2] -0.023 | [3] 0.006 | [4] -0.03 | [5] 0.046 | [6] 0.059 | [8] -0.018 | [9] -0.027 | [10] -0.035 | [11] 0.03 | [12] -0.042 | [13] -0.157 | [14] 0.001 | [15] 0.049 | [16] 0.164 | [17] -0.029 | [18] 0.027 | [19] 0.022 | [20] 0.007
active: [7] -0.272

GCN1 (UniProt Q92616)
inactive: [1] 0.036 | [2] -0.181 | [3] 0.001 | [4] 0.037 | [5] -0.023 | [6] 0.014 | [7] 0.147 | [8] 0.023 | [9] 0.006 | [10] -0.004 | [11] -0.034 | [12] -0.027 | [13] -0.125 | [14] -0.002 | [15] 0.008 | [16] -0.121 | [17] 0.017 | [18] 0.019 | [19] -0.049 | [20] 0.053

FCHO1 (UniProt O14526)
Chain of UniProt O14526 (O14526 whole entry, looked up): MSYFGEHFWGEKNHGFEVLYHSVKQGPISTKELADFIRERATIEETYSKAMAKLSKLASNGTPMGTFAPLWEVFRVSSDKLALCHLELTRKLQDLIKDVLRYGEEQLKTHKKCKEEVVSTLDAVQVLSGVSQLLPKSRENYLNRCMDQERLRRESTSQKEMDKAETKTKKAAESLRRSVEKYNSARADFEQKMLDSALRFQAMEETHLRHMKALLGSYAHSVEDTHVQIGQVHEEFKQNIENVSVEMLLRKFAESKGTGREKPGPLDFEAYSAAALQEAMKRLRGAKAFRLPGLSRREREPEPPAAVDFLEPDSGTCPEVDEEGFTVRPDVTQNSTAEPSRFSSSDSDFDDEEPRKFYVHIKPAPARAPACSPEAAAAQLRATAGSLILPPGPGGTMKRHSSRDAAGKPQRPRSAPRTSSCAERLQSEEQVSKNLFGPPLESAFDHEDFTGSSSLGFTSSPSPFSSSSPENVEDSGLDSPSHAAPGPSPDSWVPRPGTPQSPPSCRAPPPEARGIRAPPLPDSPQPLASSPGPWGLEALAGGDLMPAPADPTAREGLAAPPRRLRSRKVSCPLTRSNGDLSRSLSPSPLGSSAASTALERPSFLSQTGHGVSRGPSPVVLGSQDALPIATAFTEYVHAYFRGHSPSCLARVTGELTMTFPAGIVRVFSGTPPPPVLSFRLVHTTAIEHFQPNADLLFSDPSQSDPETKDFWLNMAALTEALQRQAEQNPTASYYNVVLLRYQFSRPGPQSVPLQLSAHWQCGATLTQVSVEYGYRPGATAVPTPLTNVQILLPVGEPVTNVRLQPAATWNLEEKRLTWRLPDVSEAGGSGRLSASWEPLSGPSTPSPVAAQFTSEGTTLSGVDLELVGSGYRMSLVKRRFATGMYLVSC
inactive: [1] 0.027 | [2] -0.188 | [3] 0.038 | [4] 0.039 | [5] 0.038 | [6] 0.009 | [7] 0.076 | [8] 0.009 | [9] -0.021 | [10] 0.003 | [11] -0.034 | [12] 0.027 | [13] -0.072 | [14] -0.061 | [15] -0.025 | [16] -0.027 | [17] 0.027 | [18] -0.039 | [19] -0.141 | [20] 0.058

EDC4 (UniProt Q6P2E9)
inactive: [1] -0.012 | [2] -0.14 | [3] 0.015 | [4] -0.008 | [5] -0.034 | [6] 0.009 | [7] -0.116 | [8] 0.021 | [9] 0.021 | [10] -0.017 | [11] -0.025 | [12] -0.029 | [13] -0.01 | [14] -0.044 | [15] 0.016 | [16] -0.027 | [17] -0.016 | [18] -0.014 | [19] -0.043 | [20] 0.049

FIBP (UniProt O43427)
Chain of UniProt O43427 (O43427 whole entry, looked up): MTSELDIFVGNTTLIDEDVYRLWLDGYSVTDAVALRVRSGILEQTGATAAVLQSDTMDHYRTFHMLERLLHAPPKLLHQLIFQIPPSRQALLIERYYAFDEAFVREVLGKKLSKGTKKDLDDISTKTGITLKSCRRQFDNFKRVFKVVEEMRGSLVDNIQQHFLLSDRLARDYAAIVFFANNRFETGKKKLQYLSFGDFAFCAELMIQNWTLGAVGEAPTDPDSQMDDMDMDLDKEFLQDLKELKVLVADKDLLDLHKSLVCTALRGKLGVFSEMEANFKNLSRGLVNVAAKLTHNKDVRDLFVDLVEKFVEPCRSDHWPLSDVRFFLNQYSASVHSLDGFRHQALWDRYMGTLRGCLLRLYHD
inactive: [1] 0.03 | [2] 0.003 | [3] 0.05 | [4] 0.1 | [5] -0.079 | [6] 0.036 | [7] 0.094 | [8] 0.012 | [9] 0.002 | [10] -0.005 | [11] -0.016 | [12] -0.074 | [13] -0.08 | [14] 0.003 | [15] 0.073 | [16] -0.031 | [17] 0.05 | [18] -0.038 | [19] -0.025 | [20] 0.094

EXOC6 (UniProt Q8TAG9)
Chain of UniProt Q8TAG9 (Q8TAG9 whole entry, looked up): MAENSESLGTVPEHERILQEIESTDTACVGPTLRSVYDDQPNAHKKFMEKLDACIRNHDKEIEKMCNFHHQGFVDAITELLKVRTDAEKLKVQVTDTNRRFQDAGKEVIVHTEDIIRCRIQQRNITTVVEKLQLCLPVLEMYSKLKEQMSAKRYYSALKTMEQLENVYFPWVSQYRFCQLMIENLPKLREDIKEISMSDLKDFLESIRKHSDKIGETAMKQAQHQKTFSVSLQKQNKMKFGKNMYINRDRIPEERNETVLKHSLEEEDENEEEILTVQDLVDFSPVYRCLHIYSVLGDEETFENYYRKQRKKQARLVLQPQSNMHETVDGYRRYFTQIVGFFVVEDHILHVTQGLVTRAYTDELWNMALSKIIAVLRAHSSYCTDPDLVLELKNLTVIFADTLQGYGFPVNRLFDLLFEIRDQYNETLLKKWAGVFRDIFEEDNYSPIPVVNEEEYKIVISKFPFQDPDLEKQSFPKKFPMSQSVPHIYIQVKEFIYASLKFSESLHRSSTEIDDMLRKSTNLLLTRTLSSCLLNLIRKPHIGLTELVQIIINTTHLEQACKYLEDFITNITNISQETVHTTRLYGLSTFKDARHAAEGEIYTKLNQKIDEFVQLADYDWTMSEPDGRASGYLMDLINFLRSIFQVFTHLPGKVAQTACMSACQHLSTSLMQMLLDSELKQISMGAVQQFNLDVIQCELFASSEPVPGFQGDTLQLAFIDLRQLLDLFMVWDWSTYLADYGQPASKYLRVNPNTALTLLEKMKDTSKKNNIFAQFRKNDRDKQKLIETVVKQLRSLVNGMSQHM
inactive: [1] -0.014 | [2] -0.092 | [3] 0.013 | [4] 0.008 | [5] -0.017 | [6] 0.015 | [7] 0.039 | [8] 0.007 | [9] 0.016 | [10] 0.003 | [11] -0.017 | [12] -0.04 | [13] -0.121 | [14] -0.013 | [15] 0 | [16] -0.166 | [17] 0.029 | [18] 0.004 | [19] -0.059 | [20] 0.033

EXOC5 (UniProt O00471)
inactive: [1] 0.004 | [2] -0.064 | [3] -0.011 | [4] 0.007 | [5] -0.07 | [6] 0.029 | [7] -0.102 | [8] 0.029 | [9] -0.025 | [10] 0.002 | [11] -0.012 | [12] 0.017 | [13] -0.067 | [14] 0.055 | [15] -0.027 | [16] -0.202 | [17] 0.025 | [18] 0.027 | [19] -0.033 | [20] 0.003

FAM118A (UniProt Q9NWS6)
inactive: [1] 0.006 | [2] -0.153 | [3] 0.077 | [4] -0.007 | [5] 0.002 | [6] -0.017 | [7] 0.002 | [8] 0.008 | [9] 0.03 | [10] 0.003 | [11] 0.02 | [12] -0.006 | [13] -0.054 | [14] -0.09 | [15] 0.019 | [16] 0.002 | [17] -0.016 | [18] -0.013 | [19] -0.059 | [20] 0.118
